About 2,100 (0.62%) of roughly 340,000 compounds were called active. A selection follows. Measured potencies and affinities stand elsewhere. Unmarked numbers belong to inactive results.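 Rule for the calls: active = first-screen hits whose inhibition reached a set limit at any dose in the follow-up dose series; inconclusive = inhibition above the set first-screen limit but never retested; inactive = the rest.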
target: Rac GTPase-activating protein 1 (Homo sapiens) (UniProt Q9H0H5); assay: MgcRacGAP GTPase-activating activity inhibitors, confirmation, biochemical, ADP Hunter fluorescence, primary and confirmatory (AID 624330); conditions: MgcRacGAP-stimulated Rac1 GTP hydrolysis, at 30 µM, hits give high values, GST-tagged Rac1 F28L mutant substrate;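 note: fluorescence reports GDP produced by GAP-driven GTP hydrolysis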
Sequence (Q9H0H5 whole entry, looked up): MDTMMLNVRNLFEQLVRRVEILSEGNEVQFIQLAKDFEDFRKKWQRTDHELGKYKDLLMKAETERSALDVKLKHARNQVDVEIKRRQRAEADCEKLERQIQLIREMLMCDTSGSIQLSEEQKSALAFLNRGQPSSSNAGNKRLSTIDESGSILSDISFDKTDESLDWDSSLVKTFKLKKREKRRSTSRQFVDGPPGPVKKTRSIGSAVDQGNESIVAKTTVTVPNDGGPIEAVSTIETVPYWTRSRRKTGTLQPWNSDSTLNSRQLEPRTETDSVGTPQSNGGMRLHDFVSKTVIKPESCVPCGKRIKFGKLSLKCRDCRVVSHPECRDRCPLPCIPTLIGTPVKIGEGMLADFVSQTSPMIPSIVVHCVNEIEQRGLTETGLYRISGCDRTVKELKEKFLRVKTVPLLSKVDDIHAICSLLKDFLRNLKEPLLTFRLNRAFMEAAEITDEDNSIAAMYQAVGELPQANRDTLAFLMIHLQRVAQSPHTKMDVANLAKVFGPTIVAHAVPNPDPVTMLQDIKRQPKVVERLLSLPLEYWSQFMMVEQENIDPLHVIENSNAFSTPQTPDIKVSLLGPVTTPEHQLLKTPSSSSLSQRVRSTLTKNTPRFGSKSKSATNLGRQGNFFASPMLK

Structure (SMILES) | inhibition
CCC1CCCCN1C(=O)CCS(=O)(=O)c1ccc2c(c1)CCN2C(C)=O (stereo unspecified) | 8.33%
CCOc1ccc(N(CC(=O)Nc2ccccc2OC)S(C)(=O)=O)cc1 | 9.6%
C/C(=N\NC(=O)OC(C)(C)C)c1ccccc1Br | -4.8%
CCCc1cc(=O)[nH]c(SCC(=O)N2CCCCCC2)n1 | 2.49%
COc1ccc(N2CCN(C(=O)CCS(=O)(=O)c3cccc4nsnc34)CC2)cc1 | 28%
Cn1nnnc1SCC(=O)Nc1cc(S(=O)(=O)N2CCCC2)ccc1Cl | 4.66%
CC(/C=N/n1cnnc1)=C\c1ccccc1 | 3.71%
CC(/C=N/n1c(-c2ccccc2)n[nH]c1=S)=C\c1ccco1 | 24.1%
CC(=C/c1ccccc1)/C=N/n1c(C)n[nH]c1=S | 15.2%
CC(=C/c1ccccc1)/C=N/n1cnnc1 | -1.27%
CC(=O)Nc1ccc(S(=O)(=O)NNC(=O)c2cccc([N+](=O)[O-])c2)cc1 | 5.98%
COc1ccccc1NC(=O)CCC(=O)c1ccc(-c2ccccc2)cc1 | -5.2%
CCc1ccc(NC(=O)C(=O)NCCOc2ccccc2Cl)cc1 | -2.71%
Cc1ccccc1C(=O)c1cccn1CC(=O)NC1CCCC(C)C1C (stereo unspecified) | -36.1%
NC(=O)C1(N2CCCCC2)CCN(Cc2ccc(Br)cc2)CC1 | -3.42%
Cc1ccc(C(C)(C)C)c(OCCOCCN2CCCC2)c1 | 24.1%
Cc1cc(Cl)c(OCCOCCN2CCC(C)CC2)c(Br)c1 | 21.9%
Clc1cc(Br)ccc1OCCN1CCOCC1 | 24.7%
Cc1ccc(OCCOCCN2CCCC2)c(Br)c1 | 31.4%
CC1CCN(CCOCCOc2ccc(Br)cc2Cl)CC1 | 5.16%
CC(C)(C)c1ccccc1OCCOCCN1CCCCCC1 | -5.46%
Cc1cc(C)c(OCCOCCN2CCN(C)CC2)c(Cl)c1 | 22.7%
CC1CCCN(CCOCCOc2ccc(Br)cc2Cl)C1 (stereo unspecified) | 30.6%
Cc1cccc(/C(N)=N/OC(=O)Cc2cccs2)c1 | 2.9%

Structure (SMILES) | inhibition
Cn1c(=O)c2c(nc(Oc3ccc(-c4ccccc4)cc3)n2C)n(C)c1=O | 12.2%
COc1ccc(C(=O)Oc2c(OC)cc(C(=S)N3CCOCC3)cc2OC)cc1 | 4.31%
Cc1cc(Br)ccc1OCCCCN1CCC(C)CC1 | 9.17%
Cc1ccc(OCCCCN2CCC(C)CC2)c(Br)c1 | 17%
C[C@@H]1CN([C@@H](C)CO)C(=O)CCCn2nncc2CO[C@@H]1CN(C)S(C)(=O)=O | 12%
COCc1ccc(C(=O)N2CCCCC2C(=O)Nc2ccc(-n3nc(C)cc3C)cc2)o1 (stereo unspecified) | 7.88%
O=C(NCCCNC(=O)c1ccco1)c1ccc(Cl)c(Cl)c1 | 0%
COc1ccc(N=CC2=C(O)CC(C)(C)CC2=O)cc1 | 9.7%
O=C1CC(c2ccccc2)CC(O)=C1C=Nc1ccc(Cl)cc1 (stereo unspecified) | 2.18%
O=C1CC(c2ccccc2)CC(O)=C1C=Nc1ccccc1O (stereo unspecified) | 4.93%
O=C1CCCC(O)=C1C=Nc1cccc(C(F)(F)F)c1 | 11.5%
CC1(C)CC(=O)C(C=Nc2ccncc2)=C(O)C1 | 6.33%
CCOc1ccc(N=CC2=C(O)CC(C)(C)CC2=O)cc1 | 6.9%
CC1(C)CC(=O)C(C=Nc2ccccc2)=C(O)C1 | 2.7%
COc1ccc(N=CC2=C(O)CCCC2=O)cc1 | 13.3%
Cc1ccc(CN2CCN(/N=C/c3ccc(C)s3)CC2)c(C)c1 | 4.97%
COc1ccc(Nc2nnc(SCC(=O)NC3CCS(=O)(=O)C3)s2)cc1 (stereo unspecified) | 4.04%
O=C(CN1C(=O)NC2(CCCCCC2)C1=O)N1CCN(S(=O)(=O)c2ccccc2)CC1 | 0.28%
CC(=O)NC1C(=O)N(CC(C)C)c2ccccc21 (stereo unspecified) | 4.92%
CCCc1ccc2c(N)c(C#N)sc2n1 | 1.65%
Cc1ccccc1C(=O)N(CC(=O)Nc1sc(C)c(C)c1C(N)=O)C1CCCC1 | -20.9%
CCOc1ccc(NC(=O)N(CCC(C)C)C2CCN(C(C)=O)CC2)cc1 | 4.34%
Nc1ccc2c3c(cccc13)C(=O)N(c1ccccc1)C2=O | 5.87%
CCN1C(=O)c2cccc3c(N)ccc(c23)C1=O | 7.37%

Structure (SMILES) | inhibition
Cc1ncoc1C(=O)N1CCCC(C(=O)Nc2cccc(-c3ccc(F)cc3)c2)C1 (stereo unspecified) | -3.84%
CCCc1cc(C(=O)OC)c2ccccc2n1 | 5.2%
O=C(COC(=O)C1CCC(=O)N1)Nc1ccc(Br)cc1 (stereo unspecified) | 15.9%
COc1ccc(CCNC(C(=O)Nc2cc(C)cc(C)c2)c2ccccc2)cc1 (stereo unspecified) | 2.32%
Cc1cc(C)cc(NC(=O)C(NCC2CCCO2)c2ccccc2)c1 (stereo unspecified) | 20.5%
CCC1(C)CC(CCN(Cc2ccco2)C(C)=O)(c2ccccc2)CCO1 (stereo unspecified) | 6.02%
CCOC(=O)N1CCC(N2C(=O)c3ccc(C(=O)NCc4ccc(F)cc4)cc3C2=O)CC1 | -5.85%
CC(=O)c1c(C)[nH]c(C(=O)OCC(=O)Nc2ccc3[nH]c(=O)[nH]c3c2)c1C | 9.39%
O=S(=O)(Cc1ccccc1)Nc1ccc(F)cc1 | 8.87%
CCOC(=O)N1CCC(NC(=O)c2ccc3c(c2)N=C(C)c2ccccc2S3)CC1 | 4.04%
CC1=Nc2cc(C(=O)O)ccc2Sc2ccc(C)cc21 | -10.1%
CCC1=Nc2cc(C(=O)O)ccc2Sc2ccccc21 | -0.29%
CC1=Nc2cc(C(=O)NCCCOC(C)C)ccc2Sc2ccc(C)cc21 | 7.38%
Cc1cccc(N(C(=O)CNC(=O)c2ccco2)C(C(=O)NC2CCCC2)c2cccnc2)c1C (stereo unspecified) | 5.36%
Cc1ccccc1OCC1Cn2c(nc3c2c(=O)[nH]c(=O)n3C)O1 (stereo unspecified) | 2.68%
Cc1c(NC(=S)N/N=C/c2ccc(Br)cc2)c(=O)n(-c2ccccc2)n1C | 9.41%
CN1C(=S)N(c2cccnc2)C(=O)/C1=C\c1ccc(N(C)C)cc1 | 12.2%
Cc1c(NC(=S)N/N=C/c2cccc(O)c2)c(=O)n(-c2ccccc2)n1C | 12.8%
Cc1c(N=Cc2cc3c(cc2Cl)OCO3)c(=O)n(-c2ccccc2)n1C | 4.04%
Cc1c(O)c(=O)n(-c2ccccc2)n1C | 2.13%
Cc1c(N2C(=O)/C(=C/c3ccc(N(C)C)cc3)N(C)C2=S)c(=O)n(-c2ccccc2)n1C | 27.2%
COC(=O)/C(N=Nc1c(C)n(C)n(-c2ccccc2)c1=O)=C(\C)O | 6.21%
CC(=O)/C(N=Nc1c(C)n(C)n(-c2ccccc2)c1=O)=C(\C)O | 0.69%
